Inconclusive results are not listed. Unmarked numbers belong to inactive results. The source made the active and inactive calls. Unless noted, calls follow the shape of the dose curve; as a rule, active = well fitted curve in the direction sought with a large enough effect; inconclusive = small, poorly fitted or top-dose-only effect, or another doubt; inactive = no such curve, though single readings can be large; an effect the other way counts as inactive or inconclusive.

Test [1] deals with ATP-dependent 6-phosphofructokinase (Trypanosoma brucei brucei) (UniProt O15648). Description: qHTS Assay to Find Inhibitors of T. brucei phosphofructokinase: hit validation (AID 492961).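 Also: luminescence reports ADP formed as PFK phosphorylates fructose-6-phosphate with ATP; % is scaled to controls: 0 for no effect and ±100 for the full control effect.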 The method, boiled down:
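Percent activity derived from corrected luminescence, normalized between 0x and 1x enzyme controls, then fitted to concentration-response curves. Conditions: 1.25 nM PFK, 0.1 mM ATP, 0.5 mM F6P, 45 min RT.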

The target in test [2] is Luciferin 4-monooxygenase (Photinus pyralis) (UniProt P08659). Description: Biochemical firefly luciferase enzyme assay for NPC (AID 624030).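 Also: purified P. pyralis luciferase at 10 nM with luciferin and ATP substrate; 0% = DMSO and -100% = full luciferase inhibition by PTC124 control; nearly all actives have a fitted effect of over 70% in size.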 The method, boiled down:
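Counter-screen for direct inhibition of the luciferase enzyme by approved-drug library compounds, run at 10 nM enzyme in 50 mM Tris acetate (final). Luminescence was read within 5 min of enzyme-buffer addition and normalized to PTC124 versus DMSO (0%).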

Test [3] in a line: S16 Schwann cell PMP22 intronic element beta-lactamase assay (AID 624044; calls by dose curve;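 also: 0% = DMSO and -100% = potassium clavulanate positive control; nearly all actives have a fitted effect of over 15% in size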). The settings on record: S16 rat Schwann cells, PMP22 element beta-lactamase FRET, 24 h; ratio activity, negative = inhibition: at 38.3 µM (top of the series). A digest of the protocol: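 Rat S16 Schwann cells with beta-Lac driven by a PMP22 intronic element, compound-treated 24 h at 37 °C. LiveBLAzer FRET B/G read: 460 nm normalized to potassium clavulanate vs DMSO; 535 nm FRET as viability; concentration-effect curves classified.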

Test [4] in a line: qHTS profiling for inhibitors of Plasmodium falciparum proliferation (AID 504749). Also: nearly all actives have a fitted effect of over 60% in size. Also: potency is read from the fitted curve at half-maximal effect.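 As to activity, negative = inhibition: 0% = DMSO vehicle and full inhibition = artemisinin control.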 The settings on record: P. falciparum in erythrocytes, SYBR Green DNA, 72 h, at 28.7 µM (top of the series). A digest of the protocol:
(§1)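 P. falciparum-infected erythrocytes (0.3% parasitemia, 2.5% hematocrit final) were exposed to compounds for 72 h at 37 C in 5% CO2, then lysed with SYBR Green buffer overnight at room temperature; parasite DNA fluorescence was normalized to artemisinin and DMSO controls.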
(qHTS replaces the single test concentration by a dilution series.)

The test system of test [5] is CP192. Described as above. The settings on record: P. falciparum in erythrocytes, SYBR Green DNA, 72 h; series mostly up to 28.7 µM. A digest of the protocol: as §1
For test [6], the system named is CP286. Described as above. The settings on record: P. falciparum in erythrocytes, SYBR Green DNA, 72 h; series mostly up to 28.7 µM. A digest of the protocol:
as §1

The subject of test [7] is CP315. The description is as above. The settings on record: P. falciparum in erythrocytes, SYBR Green DNA, 72 h; series mostly up to 28.7 µM. A digest of the protocol: as §1
In test [8] the test system is CP325. Described as above. The settings on record: P. falciparum in erythrocytes, SYBR Green DNA, 72 h; series mostly up to 28.7 µM. A digest of the protocol: as §1
Test [9] concerns CP329. The test is described as above. The settings on record: P. falciparum in erythrocytes, SYBR Green DNA, 72 h; series mostly up to 28.7 µM. The method, boiled down: as §1
For test [10], the system named is FAB9. Described as above. The settings on record: P. falciparum in erythrocytes, SYBR Green DNA, 72 h; series mostly up to 28.7 µM. The method, boiled down: as §1
Test [11] concerns N140. The test is described as above. As to conditions: P. falciparum in erythrocytes, SYBR Green DNA, 72 h; series mostly up to 28.7 µM. A digest of the protocol: as §1
A short description of test [12]: S16 Schwann cell viability assay (CellTiter-Glo assay) (AID 624031).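 Also: native untransfected S16 rat Schwann cells; cellular ATP luminescence as a viability measure; plate controls were DMSO-treated cells for no effect and cell-free wells for full effect; nearly all actives have a fitted effect of over 70% in size.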 The method, boiled down:
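Concentration-effect curves come from CellTiter-Glo luminescence of S16 rat Schwann cells after 24 h compound exposure. Each reading was normalized to DMSO wells (0%) and wells without cells, and curves were ranked by r2 and response magnitude.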
(In general: In ATP-based viability assays light output follows the ATP content of the culture.)

Test [13] concerns CP262. Description: qHTS profiling for inhibitors of Plasmodium falciparum proliferation (AID 504749). Also: nearly all actives have a fitted effect of over 60% in size. Also: potency is read from the fitted curve at half-maximal effect.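 As to activity, negative = inhibition: 0% = DMSO vehicle and full inhibition = artemisinin control.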 As to conditions: P. falciparum in erythrocytes, SYBR Green DNA, 72 h; series mostly up to 28.7 µM. A digest of the protocol: as §1
Test [14] deals with Dd2. Described as above. As to conditions: P. falciparum in erythrocytes, SYBR Green DNA, 72 h; series mostly up to 28.7 µM. The method, boiled down:
as §1

Test [15] deals with PC49. Described as above. As to conditions: P. falciparum in erythrocytes, SYBR Green DNA, 72 h; series mostly up to 28.7 µM. The method, boiled down:
as §1

A short description of test [16]: qHTS for Inhibitors of Plasmodium falciparum (DD2) proliferation (AID 504314).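 Also: parasite DNA measured by SYBR Green fluorescence after red cell lysis; plate controls were DMSO vehicle for no effect and artemisinin wells for full effect.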 The method, boiled down:
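Erythrocytes infected with P. falciparum (0.3% parasitemia, 2.5% hematocrit final) were incubated with compounds for 72 h at 37C, 5% CO2. Parasite DNA was detected by SYBR Green I fluorescence after saponin/Triton lysis, normalized to artemisinin (0.29 uM) and DMSO controls.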

Sequence of Luciferin 4-monooxygenase (Photinus pyralis) (P08659 whole entry, looked up): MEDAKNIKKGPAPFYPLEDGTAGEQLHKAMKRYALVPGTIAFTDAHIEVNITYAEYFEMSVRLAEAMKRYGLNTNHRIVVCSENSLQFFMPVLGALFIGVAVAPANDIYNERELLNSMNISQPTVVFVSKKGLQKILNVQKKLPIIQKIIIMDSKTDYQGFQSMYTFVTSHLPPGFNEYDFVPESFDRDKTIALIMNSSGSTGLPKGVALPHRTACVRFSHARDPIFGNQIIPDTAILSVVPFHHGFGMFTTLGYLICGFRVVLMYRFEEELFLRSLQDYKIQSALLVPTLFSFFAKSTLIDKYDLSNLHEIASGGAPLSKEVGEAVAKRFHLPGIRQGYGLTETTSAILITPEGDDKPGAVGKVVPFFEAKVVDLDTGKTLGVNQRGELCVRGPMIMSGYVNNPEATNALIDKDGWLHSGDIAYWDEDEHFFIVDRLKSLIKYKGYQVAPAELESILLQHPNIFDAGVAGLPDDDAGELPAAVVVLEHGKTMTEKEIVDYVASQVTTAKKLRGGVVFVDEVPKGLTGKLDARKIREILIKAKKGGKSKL
Sequence of ATP-dependent 6-phosphofructokinase (Trypanosoma brucei brucei) (O15648 whole entry, looked up): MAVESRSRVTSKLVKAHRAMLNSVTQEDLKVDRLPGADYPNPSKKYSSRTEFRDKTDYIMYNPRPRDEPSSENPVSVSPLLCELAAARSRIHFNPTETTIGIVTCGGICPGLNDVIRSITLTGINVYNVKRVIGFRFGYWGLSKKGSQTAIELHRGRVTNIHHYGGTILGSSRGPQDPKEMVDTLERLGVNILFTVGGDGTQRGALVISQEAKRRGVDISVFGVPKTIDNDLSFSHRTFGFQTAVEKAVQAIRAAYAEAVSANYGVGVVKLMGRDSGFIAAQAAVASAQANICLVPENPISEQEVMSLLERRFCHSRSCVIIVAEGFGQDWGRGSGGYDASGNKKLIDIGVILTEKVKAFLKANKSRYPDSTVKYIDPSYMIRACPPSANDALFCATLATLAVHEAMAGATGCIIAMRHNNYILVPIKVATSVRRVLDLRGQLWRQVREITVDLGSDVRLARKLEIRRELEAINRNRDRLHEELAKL

As for `Cc1cc(O)c2c(c1)OC1(C)CCC3C(C)(C)CCCC34COC2C14` (stereo unspecified), the Potency result in test [1], in test [2], in [3], in test [5], in test [6] and in [7] was “inactive” each time. Moreover, the Potency entry in test [8], in [9] and in test [10] was “inactive” each time. The activity, negative = inhibition in test [4] (parasite line A) was -27.8%. The Potency in test [11] is 12.6 µM (active).
For `Cc1cnc(NC(=O)C2C(=O)c3ccccc3S(=O)(=O)N2C)s1` (stereo unspecified), the Potency entry in [1], in test [12], in test [3], in [5], in test [13] and in test [6] was “inactive” in each case. Further, the Potency entry in test [7], in [8], in [9], in [14], in test [10] and in test [11] was “inactive” each time. The Potency entry in test [15] is “inactive”. The activity, negative = inhibition in test [4] (parasite line A) was -14.2%.
As for `CCCCC(=O)OC1CCC2C3CCc4cc(O)ccc4C3CC[C@]12C` (stereo partly specified), the Potency result in test [1], in test [3], in test [5], in test [13], in test [6] and in [7] was “inactive” each time. Moreover, the Potency result in test [8], in [9], in test [10] and in test [15] was “inactive” in each case. Besides, the activity, negative = inhibition in [4] (parasite line A) is -29.6%. For the same compound, in test [11], the Potency is 11.2 µM (active).
Take `CC#CCN1c2ccccc2[C@]23C[C@@H](C(=O)OC)N(S(=O)(=O)c4ccc(C)cc4)C2=NC(C(=O)OC)=C(C(=O)OC)[C@H]13`: in test [16], the Potency result was “inactive”.
On to `Oc1cc2cc(CCN3CCN(c4nsc5ccccc45)CC3)c(Cl)cc2[nH]1`, for which the Potency result in test [1], in test [2], in test [3], in test [5], in test [13] and in [7] was “inactive” throughout. Moreover, the Potency result in [8], in test [9], in [14], in [10] and in test [15] was “inactive” throughout. For the same compound, the activity, negative = inhibition in test [4] (parasite line B) is -29.2%.
In the case of `COC(=O)C1=C(C(=O)OC)[C@@H]2Nc3ccccc3[C@@]23C[C@@H](C(=O)OC)N(S(=O)(=O)c2ccc(Br)cc2)C3=N1`, in test [16], the Potency entry was “inactive”.
Take `C=C1N[C@]2(C(=O)COC(C)=O)[C@@H](C[C@H]3[C@@H]4CCC5=CC(=O)C=C[C@]5(C)[C@H]4[C@@H](O)C[C@@]32C)O1`: the Potency entry in [1], in test [2], in test [12], in [3], in test [5] and in test [7] was “inactive” in each case. Also, the Potency entry in [14], in test [10], in [11] and in [15] was “inactive” each time. For the same compound, in [4] (parasite line B), the activity, negative = inhibition is -29.8%.
For `C[C@@H]1CC2[C@@H]3C[C@H](F)C4=CC(=O)C(Cl)=C[C@]4(C)[C@@]3(F)[C@H](O)C[C@]2(C)[C@@]1(O)C(=O)CO` (stereo partly specified), the Potency result in test [1], in [2], in test [12], in [5], in [13] and in [6] was “inactive” throughout. In addition, the Potency result in test [7], in [8], in test [9], in test [14], in [10] and in test [15] was “inactive” each time.
Take `CC1=C[C@@H](O)CC(C)(C)[C@@H]1/C=C/C(C)=C/C=C/C(C)=C/C=C/C=C(C)/C=C/C=C(C)/C=C/C1=C(C)C[C@H](O)CC1(C)C`: the Potency entry in test [1], in [2], in test [12], in test [3], in test [5] and in [13] was “inactive” each time. The Potency result in test [6], in [7], in test [8] and in test [9] was “inactive” throughout. Also, the activity, negative = inhibition in [4] (parasite line A) is -23.3%. Besides, the results for the Potency in test [14], in test [11] and in test [15] were 12.6 µM (active), 11.2 µM (active) and 10 µM (active), respectively.
`C=C1CC2C3C=C(C)C4=CC(=O)CCC4(C)C3CCC2(C)[C@@]1(OC(C)=O)C(C)=O` (stereo partly specified): the Potency result in test [1], in test [3], in test [5], in test [9], in [14] and in [10] was “inactive” throughout. Moreover, the Potency result in test [11] and in test [15] was “inactive” in each case. Moreover, the activity, negative = inhibition in [4] (parasite line B) was -26.9%.
As for `CCOc1ccccc1O[C@@H](c1ccccc1)[C@@H]1CNCCO1`, the Potency result in test [1], in test [2], in test [12], in test [3], in [5] and in test [13] was “inactive” each time. Also, the Potency entry in test [7], in test [8], in test [9] and in [10] was “inactive” in each case. Moreover, the activity, negative = inhibition in [4] (parasite line A) was -12.8%. For the same compound, the Potency was 0.0794 µM (active) in [14] and 2.24 µM (active) in test [15].
`CN(C)CC[C@@](O)(c1ccccc1)c1ccccc1Cl`: the Potency result in [1], in test [2], in [13] and in [10] was “inactive” in each case. In addition, the activity, negative = inhibition in test [4] (parasite line A) is -12.9%. The Potency in test [6] was 7.94 µM (active); in test [8] it was 7.57 µM (active); in test [14] it was 2 µM (active); in [11], 4.47 µM (active).
With `O=C(O)c1ccccc1-c1c2ccc(=O)cc-2oc2cc(O)ccc12`, the Potency result in test [1], in test [2], in [12], in test [3], in [6] and in [7] was “inactive” each time. Moreover, the Potency entry in test [9] was “inactive”.
Take `O=C(O)C[CH2][Ge](=[O])[O][Ge](=[O])[CH2]CC(=O)O`: the Potency result in test [1], in [2], in [12], in [3], in test [5] and in test [13] was “inactive” in each case. The Potency result in test [6], in test [7], in test [8], in [9], in [14] and in test [10] was “inactive” each time. Moreover, the Potency entry in test [11] and in [15] was “inactive” in each case. Moreover, in [4] (parasite line A), the activity, negative = inhibition was 10.2%.

Source of the values: PubChem BioAssay (NCATS).
